Only some compounds are listed: those with a hit (about 3.7% of all), similar ones and a draw of the others.
HTT cytoprotect: cytoprotection in Huntington HTT-Q103 PC12 cell model | 230,000 tested, 0.14% active | PC12 HTT-Q103 induced, cytoprotection, ATP luminescence, 40 h | Potency, µM (doses to about 56.4 µM), for inactives: cytoprotection (ATP increase), hits mostly activators; note: % of control where 0% means no effect; nearly all actives have a fitted effect of over 45% in size
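Compounds were screened for protection of PC12 cells against cell death after tebufenozide induction (100 nM final) of mutant Huntingtin exon 1 (Q103) fused to GFP.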
HttQ103 aggreg: mutant huntingtin aggregation inhibition; PC12 HttQ103-GFP aggregates, Acumen cytometry, 40 h; Potency, µM (series often up to 46.1 µM), without a hit: top-dose activity change, negative = inhibition, hits mostly inhibitors; 220,000 tested, 1.1% active; AID 1688; note: % is set by controls: 0 for no effect and ±100 for the full control effect; nearly all actives have a fitted effect of over 60% in size
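Steps: seed 1500 PC12 HTTQ103-GFP cells/well; add tebufenozide, 100 nM final; add compound titration; add ATPLite reagent; quantify GFP aggregates by laser scanning cytometry.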
Tau fluor counter: counter-screen for tau fibril formation inhibitors; tau K18 P301L Alexa594 fluorescence, heparin fibrillization; Potency, µM (doses to about 57.7 µM), without a hit: top-dose activity change, negative = decrease; 280,000 tested, 0.93% active; note: % is set by controls: 0 for no effect and ±100 for the full control effect; nearly all actives have a fitted effect of over 55% in size
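Human tau K18 P301L (15 uM unlabeled, 0.24 uM Alexa 594-labeled) in 100 mM sodium acetate pH 7 with 20 uM heparin, 6 hr at 37 C. ThT 30 uM added, 1 hr ambient; Alexa 594 FP and total fluorescence read at 555/632 nm.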
Tau ThT inhib: inhibitors of human tau fibril formation, thioflavin T binding; P10636; recombinant tau K18 P301L (four-repeat tau fragment), heparin-induced fibrillization, ThT fluorescence; Potency, µM (series often up to 57.4 µM), without a hit: at the top dose activity, negative = inhibition, actives largely listed as inhibitors; 270,000 tested, 2.1% active; note: % is set by controls: 0 for no effect and ±100 for the full control effect; nearly all actives have a fitted effect of over 55% in size
Target sequence (P10636 561-689 P618L limits assumed): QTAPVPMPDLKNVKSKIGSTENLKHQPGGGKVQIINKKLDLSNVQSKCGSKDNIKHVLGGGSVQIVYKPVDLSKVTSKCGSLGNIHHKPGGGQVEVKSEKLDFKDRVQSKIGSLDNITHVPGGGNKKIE
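Recombinant human tau K18 fragment […] carrying P301L, 15 uM unlabeled plus 0.24 uM Alexa 594-labeled, was fibrillized with 20 uM heparin in 100 mM sodium acetate pH 7 for 6 hr at 37 C; 30 uM ThT fluorescence read after 1 hr.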
Tau fibril FP: tau fibrillization inhibition (FP). K18 P301L tau heparin fibrillization, Alexa594 FP, 6 h. Potency, µM (highest dose often 57.7 µM), inactives show top-dose activity, negative = inhibition, most hits filed as inhibitors. 280,000 tested, 0.39% active; note: % is set by controls: 0 for no effect and ±100 for the full control effect; nearly all actives have a fitted effect of over 55% in size
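Read-out: fluorescence polarization of Alexa 594-labeled tau (0.24 uM), 555 nm excitation, 632 nm emission. Mixtures held 15 uM unlabeled K18 P301L, compound and 20 uM heparin, pH 7 acetate buffer, incubated 6 hr at 37 C.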
* hit, by the source's call; [ ] = another dose, or the depositor's remark. Calls come from the whole dose curve; as a rule, active = well fitted curve in the direction sought with a large enough effect; inconclusive = small, poorly fitted or top-dose-only effect, or another doubt; inactive = no such curve, though single readings can be large; an effect the other way counts as inactive or inconclusive. Potency is the fitted concentration of half-maximal effect.

`CS(=O)(=O)c1ccc(Sc2nc3ccccc3[nH]2)c([N+](=O)[O-])c1` gave HTT cytoprotect -6%, HttQ103 aggreg -30%, Tau fluor counter -20%, Tau ThT inhib -12% and Tau fibril FP 4%.
Cc1ccc(N=Cc2ccc(O)cc2O)cc1F was read as HTT cytoprotect 4%, HttQ103 aggreg 3.2µM*, Tau fluor counter -23%, Tau ThT inhib inconclusive and Tau fibril FP -13%.
`COc1ccc(Nc2cc(C(=O)NCCCN3CCN(C)CC3)c3ccccc3n2)cc1OC` gave HTT cytoprotect -37%, HttQ103 aggreg 8%, Tau fluor counter inconclusive, Tau ThT inhib inconclusive and Tau fibril FP 9%.
For COc1ccc2ccccc2c1C1CC(=O)N2CN(C3CCCCC3)CSC2=C1C#N (stereo unspecified) the results were HTT cytoprotect 14%, HttQ103 aggreg inconclusive, Tau fluor counter -23%, Tau ThT inhib 28µM* and Tau fibril FP inconclusive.
Screening O=C(NC1CCCCC1)c1sc(=S)n2c1[nH]c(=O)c1ccccc12 returned HTT cytoprotect -73%, HttQ103 aggreg inconclusive, Tau fluor counter inconclusive, Tau ThT inhib 14µM* and Tau fibril FP 12%.
`CC1(C)N=C(SCC(=O)Nc2ccccc2)C(c2ccc(Cl)cc2)=N1` gave HTT cytoprotect 18µM*, HttQ103 aggreg 21%, Tau fluor counter -23%, Tau ThT inhib inconclusive and Tau fibril FP -2%.
Nc1c(C(=O)NCc2ccccc2)nnn1Cc1cccc(Br)c1 was read as Tau fluor counter -16%, Tau ThT inhib -3% and Tau fibril FP -12%.
O=S(=O)(NCc1ccccn1)c1cccc2cccnc12 was read as HTT cytoprotect -7%.
`CC1CCN(S(=O)(=O)c2ccc3nc(Nc4cccc(C(F)(F)F)c4)ccc3c2)CC1` gave Tau fluor counter inconclusive, Tau ThT inhib inconclusive and Tau fibril FP 28µM*.
For Oc1ccccc1-c1nnc(-c2ccc(C(F)(F)F)cc2)o1 the results were HTT cytoprotect -26%, HttQ103 aggreg -9%, Tau fluor counter -8%, Tau ThT inhib -10% and Tau fibril FP -1%.
`COc1cc(C2NC(=O)c3c(sc4c3CCN(C)C4)N2)ccc1OC(=O)c1ccccc1` (stereo unspecified) gave Tau fluor counter -14%, Tau ThT inhib 13µM* and Tau fibril FP -6%.
For COc1ccccc1Cc1nc2ccccc2nc1SCC(=O)Nc1ccc2c(c1)OCO2 the results were Tau fluor counter -26%, Tau ThT inhib 9% and Tau fibril FP -7%.
For O=C1CC(=O)c2c1cccc2[N+](=O)[O-] the results were HTT cytoprotect 7%[10 µM], HttQ103 aggreg -13%[9.22 µM], Tau fluor counter 5.6µM*[quencher] and Tau fibril FP inconclusive.
For O=C(CON1C(=O)c2ccccc2C1=O)c1ccccc1 the results were HTT cytoprotect -12%[10 µM].
`O=C(N/N=C\c1ccc(-c2ccc([N+](=O)[O-])cc2)o1)c1ccc2c(c1)OCO2` gave HTT cytoprotect -1%[10 µM], HttQ103 aggreg 1%, Tau fluor counter inconclusive, Tau ThT inhib 0.89µM* and Tau fibril FP 7%.
`CCN(CC)C[C@@H](O)c1ccc2ccc3ccccc3c2c1` gave HTT cytoprotect 11%[10 µM].
Cc1ccc(-c2c3c([nH]c(=S)c2C#N)CCCC3)o1 was read as HTT cytoprotect -1%, HttQ103 aggreg 22%, Tau fluor counter -15%, Tau ThT inhib 22µM* and Tau fibril FP inconclusive.
O=C(CSCc1cc(=O)c2ccccc2[nH]1)Nc1cccc(C(F)(F)F)c1 was read as Tau fluor counter -4%, Tau ThT inhib -1% and Tau fibril FP 0%.
Screening Clc1ccc(-c2csc(N/N=C/c3ccco3)n2)cc1 returned HTT cytoprotect 1%[10 µM], HttQ103 aggreg 6%[9.22 µM], Tau fluor counter 13µM*[quencher], Tau ThT inhib 14µM* and Tau fibril FP -4%.
Screening O=S(=O)(c1ccc2[nH]c3c(c2c1)CCCCC3)N1CCN(c2cccc(Cl)c2)CC1 returned Tau fluor counter inconclusive, Tau ThT inhib 12% and Tau fibril FP 3%.
C/C(=N\Nc1ccc([N+](=O)[O-])cc1)c1ccc(N)cc1 was read as HTT cytoprotect 17%[10 µM], HttQ103 aggreg 8%, Tau fluor counter 1%, Tau ThT inhib 6% and Tau fibril FP -4%.
Cn1cnc([N+](=O)[O-])c1S(=O)(=O)c1cccc(Cl)c1 was read as HttQ103 aggreg 5.6µM*, Tau fluor counter -14%, Tau ThT inhib inconclusive and Tau fibril FP 12%.
`O=[N+]([O-])c1ccc(/C=N/N=C/c2ccc([N+](=O)[O-])o2)o1` gave HTT cytoprotect -179%, HttQ103 aggreg 6%[9.22 µM], Tau fluor counter inconclusive, Tau ThT inhib 13µM* and Tau fibril FP inconclusive.
`COc1cc2c(cc1NC(=O)Nc1ccc(F)cc1)oc1ccccc12` gave HTT cytoprotect 7%[10 µM], HttQ103 aggreg 17%, Tau fluor counter 6.3µM*[quencher], Tau ThT inhib -2% and Tau fibril FP -8%.
Screening CC(=O)[C@@H]1CC[C@@H]2[C@@H]3CC=C4C[C@H](OS(=O)(=O)O)CC[C@@]4(C)[C@H]3CC[C@]21C returned HTT cytoprotect 12%[1.9 µM].
`CCc1ccc(/C=C2\SC(N3CCCC3)=NC2=O)cc1` gave HTT cytoprotect -22%, HttQ103 aggreg 16%, Tau fluor counter -14%, Tau ThT inhib -5% and Tau fibril FP 5%.
For O=C1CCC[C@H]2OC12[C@@H](O)CCc1ccccc1 (stereo partly specified) the results were HTT cytoprotect -101%[10 µM], Tau fluor counter -8%[11.6 µM], Tau ThT inhib -10%[11.5 µM] and Tau fibril FP -11%[11.6 µM].
Screening Oc1ccc(/C=N/N(Cc2ccccc2)c2ccccc2)c(O)c1O returned HTT cytoprotect -7%, HttQ103 aggreg 32%, Tau fluor counter 28µM*[quencher], Tau ThT inhib 28µM* and Tau fibril FP inconclusive.
CN(C)c1ccc(N2C(=O)CC(Nc3ccc(N4CCOCC4)cc3)C2=O)cc1 (stereo unspecified) was read as HTT cytoprotect 10%[10 µM], HttQ103 aggreg 12%, Tau fluor counter -15%, Tau ThT inhib 14µM* and Tau fibril FP 0%.
CCOC(=O)Cc1csc(-n2sc3ccccc3c2=O)n1 was read as HTT cytoprotect -26%[10 µM], HttQ103 aggreg 38%, Tau fluor counter inconclusive, Tau ThT inhib 28µM* and Tau fibril FP 28µM*.
